# The campaign covered roughly 66,000 compounds. About 960 (1.5%) showed an effect of 50% or more. This excerpt belongs to a sample that is enriched for strong results.
# Tested on: Trypanosoma brucei
# Test: Trypanosoma brucei 72 hour study
# Type: functional, organism-based
# Set-up: scale not given: in the data most compounds retested in dose-response had high values
compound,measurement,setting,value
CN(C)c1ncc(-c2cc(C(=O)NCCC#N)n(CC3CC3)c2)cn1.O=C(O)C(F)(F)F,Percent Effect,"30.3 µM, […]",-1.079%
Cn1cc(C(=O)N2CCCC(Cc3cccc4ncccc34)C2)cn1 (centres undefined),Percent Effect,"30.3 µM, […]",-45.5%
CCC(CC)C(=O)NCCc1ccn(-c2ccccc2)n1,Percent Effect,10 µM,-35.97%
CCN(CC)C(=O)NCCc1ccn(-c2ccccc2)n1,Percent Effect,10 µM,99.69%
CC(C)CC(=O)NCCCc1cc(N)n(-c2ccccc2)n1,Percent Effect,"30 µM, 30.03 µM",-23.13%
O=C(CCNc1ncccn1)NCCc1ccn(-c2ccccc2)n1,Percent Effect,"30 µM, 30.03 µM",19.3%
COCCNC(=O)NCCc1ccn(-c2ccccc2)n1,Percent Effect,"30 µM, 30.03 µM",42.02%
CC(C)(C)C(=O)NCCc1ccn(-c2ccccc2)n1,Percent Effect,"30 µM, 30.03 µM",103.6%
CC(C)(C)C(=O)NCCC(=O)NCCc1ccn(-c2ccccc2)n1,Percent Effect,10 µM,-35.6%
CC(C)CCC(=O)NCCc1ccn(-c2ccccc2)n1,Percent Effect,10 µM,100.3%
CC(C)(CNC(=O)NCCc1ccn(-c2ccccc2)n1)C(N)=O,Percent Effect,10 µM,-34.81%
CC(C)c1nc(C2CCCN2Cc2nnc(C3CCC3)o2)no1 (centres undefined),Percent Effect,10 µM,-24.2%
CN(C)CC(=O)N1CCCC1c1cncc(Oc2ccc(F)cc2)n1 (centres undefined),Percent Effect,"30.3 µM, […]",-19.56%
COc1c(C2CCCN2C(=O)c2ccc(C#N)c(C)n2)c(C)nn1C (centres undefined),Percent Effect,10 µM,-24.86%
same,Percent Effect,"30.3 µM, […]",0.3708%
CCc1nc(CSc2nnc(N)n2C2CC2)no1,Percent Effect,"30.3 µM, […]",-10.47%
Cc1ccccc1Cc1nc(CSc2nnc(N)n2C2CC2)no1,Percent Effect,"30.3 µM, […]",69.45%
Cc1ccccc1Cc1nc(CSc2nnc(N)n2C)no1,Percent Effect,"30.3 µM, […]",30.54%
O=C1NCCN1C1CCN(CCOc2ccccc2F)CC1,Percent Effect,10 µM,-33.22%
Cc1ccc(CN2C[C@@H]3CCCO[C@@H]3[C@H](N(C)Cc3ccco3)C2)o1.O=C(O)C(F)(F)F.O=C(O)C(F)(F)F,Percent Effect,"30 µM, 30.03 µM",25.08%
CCCN1CCCn2c(nc(CNC(=O)c3cnoc3C)cc2=O)C1.O=C(O)C(F)(F)F,Percent Effect,"30 µM, 30.03 µM",19.21%
COc1cccc(C(=O)N2CCc3nc(C4CCCN4)ncc3C2)c1.Cl (centres undefined),Percent Effect,"30.3 µM, […]",-17.69%
COCCN1C[C@H](OCc2csc(C)n2)[C@H]2COC[C@H]21.O=C(O)C(F)(F)F.O=C(O)C(F)(F)F,Percent Effect,"30 µM, 30.03 µM",-14.33%
COc1ccc2c(c1)nc1n2[C@@H](CNC(=O)c2cccnc2)COC1,Percent Effect,"30.3 µM, […]",-10.65%
CC(C)N1CCN(C(=O)c2csc3nc(-c4ccc(Cl)cc4)cn23)CC1,Percent Effect,"30 µM, 30.03 µM",-14.99%
Cc1nn(C)c2nc(-c3ccccn3)nc(NCCC3CCCN3C)c12 (centres undefined),Percent Effect,"30 µM, 30.03 µM",-75.32%
CN1CCC(CCc2ccnc(NC(=O)c3ccccn3)c2)CC1,Percent Effect,"30.3 µM, […]",24.76%
CNC(=O)CN1CCOCC2(C1)CN(C(=O)CC(C)C)CCO2.O=C(O)C(F)(F)F (centres undefined),Percent Effect,"30 µM, 30.03 µM",-16.33%
Cc1nc(N(C)C2CCCCC2)ncc1C(C)NC(=O)c1cccnc1 (centres undefined),Percent Effect,"30.3 µM, […]",-134.2%
CCOc1ncccc1CNC(=O)Nc1ccc(N(C)C)nc1,Percent Effect,"30.3 µM, […]",-10.18%
CCOc1cc([C@@H]2N[C@H](c3nccs3)Cc3ccsc32)ccc1OC,Percent Effect,"30.3 µM, […]",9.707%
O=C1CN(C(=O)c2ccc(Cl)cc2)CC(O)CN1Cc1cccs1 (centres undefined),Percent Effect,"30.3 µM, […]",99.92%
CCOC(=O)[C@]12CCCN(Cc3ccco3)C[C@H]1CN(S(C)(=O)=O)C2.O=C(O)C(F)(F)F,Percent Effect,"30.3 µM, […]",4.884%
CC(C)CCN1C2(CCN(Cc3nccs3)C2)c2ccccc2S1(=O)=O.O=C(O)C(F)(F)F (centres undefined),Percent Effect,"30.3 µM, […]",91.13%
CN1CCCC1c1cc2cccnc2n1Cc1ccc(F)cc1.Cl (centres undefined),Percent Effect,"30.3 µM, […]",-6.063%
CC(C)CN1CCc2c(CN(C)Cc3ccco3)cncc2C1.Cl.Cl.Cl,Percent Effect,"30.3 µM, […]",-2.843%
Cc1ncc(CN2CCCC2)c2cc(C(=O)c3ccc(Br)cc3)oc12.Cl,Percent Effect,"30 µM, 30.03 µM",-13.22%
CSc1ccc(CN2CCCC3(CNC(=O)c4ccccc4O3)C2)cc1 (centres undefined),Percent Effect,"30.3 µM, […]",60.61%
CC(C)c1cc(=O)[nH]c(-n2nc(C3CC3)cc2N)n1,Percent Effect,"30 µM, 30.03 µM",99.41%
Cc1n[nH]cc1CNC1(Cc2ccc(Br)cc2)CCCCC1,Percent Effect,"30.3 µM, […]",80.83%
CN1CCCC[C@@H]2[C@H]1[C@@H](c1ccccc1)CCN2S(=O)(=O)N1CCCC1,Percent Effect,"30.3 µM, […]",98.76%
O=C(C1=CCCC1)N1CCO[C@H]2[C@@H](Oc3ccccn3)CC[C@@H]21.O=C(O)C(F)(F)F,Percent Effect,"30 µM, 30.03 µM",21.55%
c1cc(N2CCC(CN3CCOCC3)CC2)c2sccc2n1,Percent Effect,"30 µM, 30.03 µM",-9.098%
Cc1oncc1C(=O)N1CC[C@H]2[C@H](C[C@@H](CN(C)C)N2CC2CC2)C1.O=C(O)C(F)(F)F.O=C(O)C(F)(F)F,Percent Effect,"30.3 µM, […]",-0.8006%
Fc1ccc(CN2CCC(F)(F)C3(CCN(c4cnccn4)C3)C2)cc1.O=C(O)C(F)(F)F.O=C(O)C(F)(F)F (centres undefined),Percent Effect,"30.3 µM, […]",93.17%
COc1ccccc1CC1CCCN(CC(N)=O)C1 (centres undefined),Percent Effect,"30 µM, 30.03 µM",-11.23%
Cl.OC1(c2ccc(F)cc2)CCN(Cc2ccccc2N2CCCC2)CC1,Percent Effect,"30.3 µM, […]",-34.29%
Cc1cc2occ(CC(=O)N3CCC4(CCCN(C)C4=O)C3)c2cc1Cl (centres undefined),Percent Effect,"30.3 µM, […]",2.516%
COc1cc(C(=O)N2C[C@H]3CC[C@@H]2CN(Cc2cscn2)C3)ccn1,Percent Effect,"30 µM, 30.03 µM",1.07%
O=C(O)C(F)(F)F.O=C(O)C(F)(F)F.O=C(c1ccncc1)N1CC2(CCNCC2)c2cc(Cl)ccc21,Percent Effect,"30.3 µM, […]",-51.23%
CSc1ccc(C(CNC(C)=O)N2CCc3sccc3C2)cc1 (centres undefined),Percent Effect,"30.3 µM, […]",7.525%
CN(C)c1ncc(-c2ccc(F)cc2)c(C2CNCCO2)n1.Cl (centres undefined),Percent Effect,"30.3 µM, […]",29.73%
COCCN1CCn2c(CN(C)C(C)C)cnc2C1.O=C(O)C(F)(F)F.O=C(O)C(F)(F)F,Percent Effect,"30.3 µM, […]",0.5782%
CCC(=O)NCC(c1ccc(SC)cc1)N1CCc2sccc2C1 (centres undefined),Percent Effect,"30.3 µM, […]",-2.044%
COc1cccc(-c2noc(C3CCN(Cc4ccccc4C)C3)n2)c1.Cl (centres undefined),Percent Effect,"30.3 µM, […]",-12.24%
Cn1ccnc1CN1CCC(F)(F)C2(CCN(c3cccnc3)C2)C1.O=C(O)C(F)(F)F.O=C(O)C(F)(F)F (centres undefined),Percent Effect,"30.3 µM, […]",-58.8%
COc1cccc(CN2C[C@H]3CCNCC[C@H]3S2(=O)=O)c1,Percent Effect,"30.3 µM, […]",-73.82%
Cc1ccccc1SC1CCN(C(=O)C2CNCC(=O)N2)CC1 (centres undefined),Percent Effect,"30.3 µM, […]",6.741%
FC1(F)CCN(Cc2ccccn2)CC12CCN(c1cnccn1)C2.O=C(O)C(F)(F)F.O=C(O)C(F)(F)F.O=C(O)C(F)(F)F (centres undefined),Percent Effect,"30.3 µM, […]",-80.37%
CCn1cc(NC(=O)c2c(C)nn(C)c2C)c(C(N)=O)n1,Percent Effect,"30.3 µM, […]",53.08%
Cc1nc(-c2ccccc2)cc(C2CCNCC2)n1.Cl,Percent Effect,"30.3 µM, […]",-24.18%
CSCC[C@@H](CO)Nc1ccc(-c2nc(C3CC3)no2)cn1,Percent Effect,"30.3 µM, […]",19.73%
C[C@@H]1CN(CCOc2ccc(Cl)cc2)CC[C@@]1(O)C1CCOCC1,Percent Effect,"30 µM, 30.03 µM",-42.79%
Cc1nc(C2(O)CCCNCC2)sc1CCOc1ccc(Cl)cc1.Cl (centres undefined),Percent Effect,"30.3 µM, […]",101.5%
CCCN(Cc1cccnc1)C1CC(C)(C)NC(C)(C)C1.O=C(O)CC(O)(CC(=O)O)C(=O)O,Percent Effect,"30.3 µM, […]",3.437%
COc1cc([C@@H]2N[C@H](c3nccs3)Cc3ccsc32)cc(OC)c1OC,Percent Effect,"30.3 µM, […]",-6.656%
Cc1ccc(N2CCC(c3[nH]ncc3Cc3ccccc3)CC2)nn1,Percent Effect,"30 µM, 30.03 µM",58.22%
O=C(O)C(F)(F)F.O=C(O)C(F)(F)F.O=C(O)C(F)(F)F.O=C(O)c1c(-c2cncnc2)ncc2c1CCN(Cc1cccnc1)C2,Percent Effect,"30.3 µM, […]",-22.43%
CNCc1ccc([C@@H]2CN(C)C[C@H]2C(N)=O)cc1.Cl,Percent Effect,"30.3 µM, […]",-7.095%
Cn1ncc2c(N3CC(N4CCCCC4)C3)nc(C3CCCC3)nc21,Percent Effect,"30 µM, 30.03 µM",-31.56%
CC(C)(C)CN1CC(O)CN(C(=O)c2cccc(C(F)(F)F)c2)CC1=O (centres undefined),Percent Effect,"30.3 µM, […]",-4.351%
Cc1cccc(CNC2CCCc3c2cnn3C)c1.Cl (centres undefined),Percent Effect,"30 µM, 30.03 µM",5.756%
O=C(COCc1ccccc1Cl)N1CCN(c2ccc(Br)cn2)CC1,Percent Effect,"30.3 µM, […]",6.228%
c1ncn(CC2CCCN(Cc3noc(C4CC4)n3)C2)n1 (centres undefined),Percent Effect,"30.3 µM, […]",-10.36%
O=C(O)C(F)(F)F.c1cnc(N2CCO[C@H]3CN(CC4CCOC4)C[C@H]32)cn1 (some centres undefined),Percent Effect,"30.3 µM, […]",-89.28%
Cc1ccccc1SC1CCN(C(=O)[C@H]2[C@@H]3CNC[C@@H]32)CC1,Percent Effect,"30.3 µM, […]",52.77%
C/N=C1\c2cc3cc(OC)ccc3n2CCN1Cc1ccccc1.O=C(O)C(F)(F)F,Percent Effect,"30 µM, 30.03 µM",28.46%
CS(=O)(=O)NCC1CCCN(C(=O)c2cc3ccccc3o2)C1 (centres undefined),Percent Effect,"30.3 µM, […]",1.962%
CO[C@H]1CN(C(C)C)C[C@@H]1NC(=O)Nc1ccc2oc(C)cc2c1,Percent Effect,"30 µM, 30.03 µM",-77.41%
Cc1nn(C)c(C)c1-c1cc(-c2cnn(C)c2C2CC2)c(C#N)c(N)n1,Percent Effect,"30.3 µM, […]",20.75%
CCO[C@@H]1CCN(c2ccc(C)nn2)[C@@H]1Cc1cnn(C)c1,Percent Effect,"30.3 µM, […]",-24.65%
Fc1ccccc1CN(CCCn1ccnc1)CC1CCOC1.O=C(O)CC(O)(CC(=O)O)C(=O)O (centres undefined),Percent Effect,"30.3 µM, […]",-0.3397%
Cc1cc(CCC(=O)O)nc(C2CCCN2c2ccnc(C)n2)n1 (centres undefined),Percent Effect,"30.3 µM, […]",3.845%
Cl.Cl.c1cn(-c2cnc(C3CCNCC3)cn2)cn1,Percent Effect,"30.3 µM, […]",-23.68%
CC(C)(C)c1ccc(OCC(N)=O)c(CN2C[C@H]3C[C@H](O)C[C@H]3C2)c1,Percent Effect,"30.3 µM, […]",-10.55%
COc1ccc(C(=O)N2C[C@@H](NC(=O)N(C)C)[C@H](C(C)C)C2)c(OC)n1,Percent Effect,"30 µM, 30.03 µM",-11.49%
CN(Cc1cscn1)C1CCCN(Cc2noc(C3CC3)n2)C1 (centres undefined),Percent Effect,"30 µM, 30.03 µM",-28.03%
Cc1nc(CN(C)C2CCN(Cc3ccc4ccccc4n3)C2)no1 (centres undefined),Percent Effect,"30.3 µM, […]",99.64%
Cc1cc(CN(C)C2CCCN(Cc3noc(C)n3)C2)no1 (centres undefined),Percent Effect,"30.3 µM, […]",-25.02%
Cc1nc(CN(C)C2CCN(Cc3nc4ccccc4n3C)C2)no1 (centres undefined),Percent Effect,10 µM,-9.408%
same,Percent Effect,"30.3 µM, […]",44.6%
Cc1nc(CN(C)C2CCN(Cc3nc4ccccc4s3)C2)no1 (centres undefined),Percent Effect,"30 µM, 30.03 µM",13.35%
Cc1nc(CN2CCCC(N(C)Cc3cscn3)C2)no1 (centres undefined),Percent Effect,"30 µM, 30.03 µM",106.7%
Cc1occc1C(=O)N1C[C@@H]2OCCN(c3ncccn3)[C@@H]2C1.O=C(O)C(F)(F)F,Percent Effect,"30.3 µM, […]",-9.285%

# Reference: ChEMBL document CHEMBL3988442, “University of Dundee, Small-Polar-MMV Screening Library” (2021)
